The list is not random: actives were taken first. Their share in the collection is about 6.5%.
HT1080NT lethal – kills 2HG-producing HT-1080-NT fibrosarcoma cells; hit rate 1.6% among 360,000; HT-1080-NT fibrosarcoma viability, CellTiter-Glo ATP luminescence, 48 h; Potency, µM (top dose mostly 46.1 µM), actives largely listed as cytotoxic;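 note: NT is the 2HG producing partner of a matched IDH1 knockdown line; nearly all actives have a fitted effect of over 55% in size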
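Luminescent CellTiter-Glo readout after 48 hours of compound exposure at 37 degrees C defined viability of HT-1080-NT cells. Activity was normalized to DMSO wells and cell-free media wells; concentration-response curves were fitted and assigned curve classes.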
TGFb inhibitor – blocks TGF-b signaling. hit rate 1.2% among 410,000. Potency, µM (doses to about 46.1 µM), actives largely listed as inhibitors. HepG2 CAGA-GFP TGF-b/SMAD3 reporter, GFP fluorescence, 18 h; TGF-beta stimulated, 500 pg/mL final; note: nearly all actives have a fitted effect of over 65% in size
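Per well, imaged GFP fluorescence of HEPG2 CAGA-GFP cells gives the signal; cells get compound, then TGF-beta (500 pg/mL final), 18 h at 37 degrees C; %Activity versus -TGF-beta and +DMSO controls.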
IL-1B inflam inh – blocks inflammasome-driven IL-1 beta release. activity change, % at 57.5 µM. THP-1 LPS/ATP IL-1B secretion, AlphaLISA, 16 h; stronger effect = lower value. hit rate 4.7% among 360,000; in the data active = activity change below about -50%; inconclusive = mostly about -30% to -49%
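THP-1 cells pretreated 1 hr with compounds (up to 57.5 uM final), then stimulated with LPS (250 ng/mL final) plus ATP (1.25 mM final); secreted IL-1B measured by AlphaLISA after 16 hr, decreased signal indicating inhibition.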
HT1080 IDH1KD tx – HT-1080 IDH1 knockdown cell toxicity (counter line); HT-1080 IDH1 knockdown viability, ATP luminescence, 48 h; Potency, µM (series often up to 46.1 µM), actives largely listed as cytotoxic; hit rate 2% among 360,000
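CellTiter-Glo luminescence after 48 h compound exposure at 37 degrees C of IDH1-knockdown HT-1080 cells in 5% FBS RPMI. %Activity scaled between DMSO wells and cell-free media wells, with curves fitted and assigned curve classes.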
Giardia killer – Giardia lamblia killing. Giardia lamblia trophozoite viability. activity change, % at 7.66 µM, hits read low. hit rate 0.15% among 340,000; in the data active = activity change below about -80%; inconclusive = between about -30% and that limit;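 note: parasites exposed to compound for two days anaerobically before the ATP read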
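Luminescent ATP signal served as the viability read-out, measured 15-30 min after adding ATP detection reagent to trophozoites that had been incubated with compounds for 48 hrs at 37 deg C anaerobically at 100 cells/well.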
HepG2 viability – HepG2 cytotoxicity, counter-screen for TGF-b inhibitors; HepG2 CAGA-GFP viability, ATP luminescence, 18 h; Potency, µM (top dose mostly 46.1 µM), actives largely listed as cytotoxic; hit rate 0.76% among 410,000
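HepG2 CAGA-GFP cells (1000/well, DMEM with 1% FBS) received compound, then TGF-beta at 500 pg/mL final, and were incubated 18 hours at 37 degrees C. Viability was read by CellTiter-Glo luminescence. Media-only wells were set as complete cell-killing and DMSO as no toxicity.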
Numbers stand for hits; - = inactive; ? = inconclusive; . = no result given. Unless noted, calls come from the whole dose curve; as a rule, active = well fitted curve in the direction sought with a large enough effect; inconclusive = small, poorly fitted or top-dose-only effect, or another doubt; inactive = no such curve, though single readings can be large; an effect the other way counts as inactive or inconclusive.

SMILES	HT1080NT lethal	TGFb inhibitor	IL-1B inflam inh	HT1080 IDH1KD tx	Giardia killer	HepG2 viability
O=S(=O)(c1ccccc1)[C@@]1(c2ccc(Br)cc2)C[C@@H]2ON=C(c3ccccc3)[C@@H]2C1	-	-	-	-	-	-
C=CCN1c2ccccc2[C@]23C[C@@H](C(=O)OC)N(C(=O)OCC)C2=NC(C(=O)OC)=C(C(=O)OC)[C@H]13	-	?	-	-	-	-
O=C(COc1ccccc1)Nc1nc(-c2cccs2)cs1	-	-	-	-	-	-
Cc1nc(SCC(=O)c2c(N)n(C3CC3)c(=O)[nH]c2=O)[nH]c(=O)c1CCO	-	-	-	-	-	-
O=C(O)c1ccc(CN2C(=O)c3cccc4c([N+](=O)[O-])ccc(c34)C2=O)cc1	?	-	-99	?	-	-
Cc1cc(NC(=O)CS(=O)(=O)c2cn(Cc3ccccc3Cl)c3ccccc23)no1	?	?	-	?	-	-
COc1ccc(COCC(O)CN2CCC(CN3C(=O)c4cccc5cccc(c45)C3=O)CC2)cc1OC (stereo not given)	?	-	-88	?	-	-
Cc1ccc2oc(-c3ccccc3)c(C(=O)O)c(=O)c2c1	-	-	-	?	-	-
COc1cc(C(C)=O)ccc1OCC(O)CN1CCN(c2ccccn2)CC1 (stereo not given)	-	-	-56	-	-	-
O=C(Cc1cccs1)Nc1cccc(-c2nc3ccccc3o2)c1	-	-	-	-	-	-
Cc1cccc(-n2ncc3c(NCc4cccs4)ncnc32)c1	?	-	-	?	-	-
COc1cc(-c2nnc(SCc3c(F)cccc3Cl)o2)cc(OC)c1OC	-	-	-58	-	-	-
Cc1c(C(=O)O)oc2ccc(S(=O)(=O)N3CCCCC3C(=O)O)cc12 (stereo not given)	-	-	-	-	-	-
CC(Nc1cc(C)cc(C)c1)=[N+](C)CCNS(=O)(=O)c1ccc(Cl)cc1	-	-	-79	-	-	-
CC(C)(C)Nc1nc(SCC(=O)Nc2ccccc2)nc(N2CCOCC2)n1	-	-	-90	-	-	-
CC(C)C[C@H](NC(=O)c1nc[nH]c1C(=O)NC(c1ccccc1)c1ccccc1)C(=O)OC(C)(C)C	26µM	?	-69	21µM	-	-
Fc1ccc(/C=C2\CCCC3=C2Nc2ncnn2C3c2ccc(F)cc2)cc1 (stereo not given)	7.3µM	?	-122	6.5µM	-	-
CCOc1cc(CN2CCN(CCc3ccccc3)C(CCO)C2)ccc1OC (stereo not given)	-	-	-69	-	-	-
COc1ccc(OCCN2CCC(C(=O)NC(c3ccc(Cl)cc3)c3cnccn3)CC2)cc1 (stereo not given)	-	-	-54.1	-	.	-
CC(=O)c1ccc(Oc2ncnc(N)c2[N+](=O)[O-])cc1	-	-	-	-	-	-
O=[N+]([O-])c1cccc(N/N=C/c2cc([N+](=O)[O-])ccc2O)c1	23µM	-	-	15µM	-	-
COc1ccc(-c2cnc(N)nc2-c2ccc(OC)cc2O)cc1	-	-	-73	-	-	-
O=C(CN1CCC(n2nnc3cc(C(F)(F)F)ccc32)CC1)Nc1ccc2c(c1)OCCO2	-	-	-	?	-	-
CN(C(=O)c1ccc(NC(=O)Cc2ccc(NC(=O)C3CCN(C(=O)C4CCC4)CC3)cc2)cc1)C1CC1	-	-	?	-	-	-
COC(=O)c1ccc(-n2c(C)cc(-c3csc(NC(=O)c4ccc(S(=O)(=O)N(C)C)cc4)n3)c2C)cc1	-	?	-	-	-	13µM
SMILES	HT1080NT lethal	TGFb inhibitor	IL-1B inflam inh	HT1080 IDH1KD tx	Giardia killer	HepG2 viability
CCOC(=O)C1=C(C)NC2=C(C(=O)CC(c3cccs3)C2)C1c1cccs1 (stereo not given)	?	?	?	15µM	-	-
COCC(C)n1c(C)cc(C(=O)CSc2nnc(N)s2)c1C (stereo not given)	-	-	-	-	-	-
COc1ccccc1/C=N/N1C(=O)C2C3C=CC(CC3)C2C1=O (stereo not given)	-	-	-	-	-	-
COc1ccccc1NC(=O)N(Cc1cc2cc(OC)c(OC)cc2[nH]c1=O)CC1CCCO1 (stereo not given)	-	-	?	-	-	-
CSc1nc(SCCN(C)C)c2c3c(sc2n1)COC(C)(C)C3	-	-	-61	?	-	-
CCc1ccc(NC2=CC(=O)CC(C)(C)C2)cc1	-	-	-56.0	-	-	-
COc1ccc(-c2nc3ccccc3n2Cc2ccccc2)cc1	-	?	-	-	-	-
